{"source": "PubChem BioAssay AID2410", "about": "(Southern Research Specialized Biocontainment Screening …, 2010)", "note": "The whole screen tested about 2,500 compounds, of which about 2,100 (84%) were called active.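 The calls were made as follows: active = toxic compounds, whose cell viability fell below 70% of untreated control cells; inactive = the rest.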 The set was probably picked from earlier hits. The list is a sample of the results. Where a call stands in place of a potency, no number is given. Potency and affinity values are given separately."}
{"test": "viability of uninfected HEp-2 cells – cell-based, HTS, cytotoxicity control for RSV inhibitor project, dose response (AID 2410);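 also: cells exposed to compound for six days before readout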", "conditions": "HEp-2 viability, luminescence, cytotoxicity counter-screen; series mostly up to 50 µM"}
{"smiles": "Cn1c(=NC(=O)C2CC2)sc2cc(F)cc(F)c21", "outcome": "inactive"}
{"smiles": "COC(=O)c1ccc2[nH]ccc2c1", "outcome": "inactive"}
{"smiles": "CC1CCCN(C(=O)CCNS(=O)(=O)c2ccc(Br)cc2)C1", "note": "(centres undefined)", "outcome": "inactive"}
{"smiles": "c1ccc(-c2nn3c(Cn4nnc5ccccc54)nnc3s2)cc1", "outcome": "inactive"}
{"smiles": "c1coc(-c2nn3c(Cn4nnc5ccccc54)nnc3s2)c1", "outcome": "inactive"}
{"smiles": "Cc1c(Cc2ccccc2)c(=O)oc2cc(O)cc(O)c12", "outcome": "inactive"}
{"smiles": "CCOC(=O)Cc1c(C)c2ccc(N(CC)CC)cc2oc1=O", "outcome": "inactive"}
{"smiles": "CNc1oc(/C=C/c2cccc(OC)c2)nc1C#N", "outcome": "inactive"}
{"smiles": "N#Cc1c(N2CCOCC2)nsc1-c1ccc(C(F)(F)F)cc1", "outcome": "inactive"}
{"smiles": "Cc1ccc(-c2nc3cc(N)ccc3o2)cc1Br", "outcome": "inactive"}
{"smiles": "COC(=O)c1sccc1NC(=O)c1ccccc1F", "outcome": "inactive"}
{"smiles": "O=C(NCCN1CCN(C(=O)C(c2ccccc2)c2ccccc2)CC1)C(=O)Nc1ccccc1", "outcome": "inactive"}
{"smiles": "COc1cc(N)c(Cl)cc1NC(=O)c1ccccc1", "outcome": "inactive"}
{"smiles": "Cc1nn2c(N)c(C#N)cnc2c1-c1ccccc1", "outcome": "inactive"}
{"smiles": "Cc1ccc(Nc2nc(N)c([N+](=O)[O-])c(N3CCOCC3)n2)cc1C", "outcome": "inactive"}
{"smiles": "C[C@@H]1CN(C(=O)c2nc3ccc(Cl)cn3c2CN2CCc3sccc3C2)C[C@H](C)O1", "outcome": "inactive"}
{"smiles": "CN(CC(=O)NCc1ccc(F)cc1)S(=O)(=O)c1cccc2nsnc12", "outcome": "inactive"}
{"smiles": "CCN(c1ccccc1)S(=O)(=O)c1ccc(Cl)c(NC(=O)c2ccc(=O)[nH]n2)c1", "outcome": "inactive"}
{"smiles": "CSc1ncc(Cl)c(C(=O)Nc2ccccc2Br)n1", "outcome": "inactive"}
{"smiles": "C/C(N)=C(/C#N)C(=O)COC(=O)c1ccncc1", "outcome": "inactive"}
{"smiles": "C=CCC1(C#N)C(=S)NC(C)=C(C(=O)OCC)C1c1ccccc1", "note": "(centres undefined)", "outcome": "inactive"}
{"smiles": "CNC(=S)N/N=C(\\C)c1ccc(-n2ccnc2)cc1", "outcome": "inactive"}
{"smiles": "Cc1ccc(-n2c(-c3cccnc3)n[nH]c2=S)c(C)c1", "outcome": "inactive"}
{"smiles": "COc1cc(-c2nc3c(c(C)nn3-c3ccccc3)c3cc(OC)c(OC)cc23)ccc1O", "outcome": "inactive"}
{"smiles": "COc1ccc(/C=C/C(=O)NCc2nc3ccccc3[nH]2)cc1OC", "outcome": "inactive"}
{"smiles": "CC(C(=O)NCCc1ccc(Cl)cc1)n1c(=O)c2cccn2c2cccnc21", "note": "(centres undefined)", "outcome": "inactive"}
{"smiles": "O=[N+]([O-])c1ccc(N/N=C/c2cccnc2)cc1", "outcome": "inactive"}
{"smiles": "COc1ccc(C2Nc3cc(OC)ccc3-n3cccc32)cc1", "note": "(centres undefined)", "outcome": "inactive"}
{"smiles": "COc1ccc(-c2cc(C(=O)Nc3nc4c(C)cccc4s3)c3ccccc3n2)cc1OC", "outcome": "inactive"}
{"smiles": "CCCNC(=O)N1CCN(c2nc(C(C)C)c3c(c2C#N)CC(C)(C)OC3)CC1", "outcome": "inactive"}
{"smiles": "Cc1cccc2nc(COc3ccc(Cl)c4cccnc34)cn12", "outcome": "inactive"}
{"smiles": "O=C1[C@H]2[C@@H](c3ccc(F)cc3)N3C(=O)N(c4ccc(Br)cc4)C(=O)[C@@]3(Cc3ccc(Cl)cc3)[C@H]2C(=O)N1C1CCCCC1", "outcome": "inactive"}
{"smiles": "O=C1[C@H]2[C@@H](c3ccc(Cl)cc3)N3C(=O)N(c4cccc(Br)c4)C(=O)[C@@]3(Cc3ccc(Cl)cc3)[C@H]2C(=O)N1C1CCCCC1", "outcome": "inactive"}
{"smiles": "CC(C)(C)N1C(=O)[C@H]2[C@@H](c3ccc(Br)cc3)N3C(=O)N(c4cccc(Cl)c4)C(=O)[C@@]3(Cc3ccccc3)[C@H]2C1=O", "outcome": "inactive"}
{"smiles": "COc1ccc2oc(-c3ccco3)cc(=O)c2c1", "outcome": "inactive"}
{"smiles": "O=c1c2ccccc2oc2ccc(-c3ccc4[nH]ccc4c3)cc12", "outcome": "inactive"}
{"smiles": "O=C1C2CCCN2c2ccc(S(=O)(=O)N3CCOCC3)cc2N1Cc1ccccc1F", "note": "(centres undefined)", "outcome": "inactive"}
{"smiles": "O=C(c1ccc(F)cc1)N1CCN2C(=O)c3ccccc3C12c1ccccc1", "note": "(centres undefined)", "outcome": "inactive"}
{"smiles": "Nc1ccc(Cl)c[n+]1Cc1cccc2cccnc12", "outcome": "inactive"}
{"smiles": "N#C/C(=C\\c1ccncc1)c1nc2c(s1)CCCC2", "outcome": "inactive"}
{"smiles": "COc1ccc2ccc(=O)oc2c1", "outcome": "inactive"}
{"smiles": "Cc1c(CC(=O)N2CCN(C(=O)C3COc4ccccc4O3)CC2)c(=O)oc2cc(O)cc(O)c12", "note": "(centres undefined)", "outcome": "inactive"}
{"smiles": "Cc1cc(S(=O)(=O)N2CCCC2)ccc1OCC(=O)Nc1ccccc1", "outcome": "inactive"}
{"smiles": "CC(=O)c1ccc2c(ccc3ccccc32)c1", "outcome": "inactive"}
{"smiles": "COCCCNC(=O)c1ccc(Cn2c(=O)c3ccccc3n(Cc3ccc(C)cc3)c2=O)cc1", "outcome": "inactive"}
{"smiles": "CC(=O)c1c(C)nc(-c2ccc(Cl)cc2)nc1N=CN(C)C", "outcome": "inactive"}
{"smiles": "O=C1c2ccccc2C(Nc2cccnc2)N1Cc1ccc2c(c1)OCO2", "note": "(centres undefined)", "outcome": "inactive"}
{"smiles": "Cc1ccc2[nH]c(=O)c(COC(=O)c3ccccn3)cc2c1", "outcome": "inactive"}
{"smiles": "COc1ccc(NC(=O)C2(c3ccc(NC(=O)c4ccc(OC)cc4)cc3)CCCC2)cc1", "outcome": "inactive"}
{"smiles": "Nc1nnnn1/N=C/c1ccc(O)cc1", "outcome": "inactive"}
{"smiles": "COCCn1c(-c2ccc(Cl)cc2Cl)nc2c(c(=O)c3ccccc3n2C)c1=O", "outcome": "inactive"}
{"smiles": "CCCCCC(=O)Nc1nc(C)c(-c2csc(Nc3cc(Cl)ccc3OC)n2)s1", "outcome": "inactive"}
{"smiles": "O=C(NC(C(=O)N/N=C/c1cccnc1)c1n[nH]c(=O)c2ccccc12)c1ccccc1", "note": "(centres undefined)", "outcome": "inactive"}
{"smiles": "O=C(NCCSCc1c(F)cccc1Cl)Nc1ccccc1", "outcome": "inactive"}
{"smiles": "Cc1nc2cc(Cl)c(Cl)cc2n1-c1ccccn1", "outcome": "inactive"}
{"smiles": "Cc1ccc([N+](=O)[O-])cc1S(=O)(=O)Nc1cccc(-c2ccc(N3CCOCC3)nn2)c1", "outcome": "inactive"}
{"smiles": "Cc1c(-c2nc(N)nc(Nc3ccc(F)cc3)n2)oc2ccccc12", "outcome": "inactive"}
{"smiles": "COC(=O)c1ccc(Nc2nnc(-c3ccc(C)c(S(=O)(=O)NCC4CCCO4)c3)c3ccccc23)cc1", "note": "(centres undefined)", "outcome": "inactive"}
{"smiles": "O=C(CSc1nc2ccccc2c2nc3ccccc3n12)NCc1ccco1", "outcome": "inactive"}
{"smiles": "CCCc1cc(-n2cnc3ccccc32)n2c(nc3ccccc32)c1C#N", "outcome": "inactive"}
{"smiles": "Cc1ccc2cc3cc(C(=O)N4CCCCCC4)oc3nc2c1", "outcome": "inactive"}
{"smiles": "Cc1sc(=NC(=O)c2ccco2)n(C)c1-c1ccc(Cl)cc1", "outcome": "inactive"}
{"smiles": "Cn1cc(C(N)=O)c2ccccc21", "outcome": "inactive"}
{"smiles": "Cc1ccc(C)c(NC(=O)CSc2nc3c(oc4ccccc43)c(=O)n2-c2ccccc2)c1", "outcome": "inactive"}
{"smiles": "O=C(Nc1ccon1)c1sc2cc(F)ccc2c1Cl", "outcome": "inactive"}
{"smiles": "Cc1ccc(/C=N\\NC(=O)C2CN(S(=O)(=O)c3ccccc3)CCN2S(=O)(=O)c2ccccc2)cc1", "note": "(centres undefined)", "outcome": "inactive"}
{"smiles": "C/C(N)=C(/C#N)C(=O)CSc1ncnc2ccccc12", "outcome": "inactive"}
{"smiles": "C/C(N)=C(/C#N)C(=O)CSc1cc(C)c2cc(C)cc(C)c2n1", "outcome": "inactive"}
{"smiles": "COc1ccc(CN2C(=O)c3cccnc3C2Nc2ccc(OC)c(Cl)c2)cc1", "note": "(centres undefined)", "outcome": "inactive"}
